Measurements as given in PubChem BioAssay (NCATS).
Records with an inconclusive call do not appear. The source made the active and inactive calls. The call rests on the fitted dose curve; in most records, active means well fitted curve in the direction sought with a large enough effect; inconclusive means small, poorly fitted or top-dose-only effect, or another doubt; inactive means no such curve, though single readings can be large; an effect the other way counts as inactive or inconclusive.

Key:
Furin (Homo sapiens) = Furin (Homo sapiens) (UniProt P09958); experiment: Furin counterscreen qHTS for Zika virus inhibitors (AID 1347149); conditions: furin enzymatic counterscreen, fluorogenic substrate; series mostly up to 114 µM; further: nearly all actives have a fitted effect of over 70% in size; further: potency means the concentration at half of the fitted maximal effect
Summary of the method: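 Fluorogenic cleavage of BOC-RVRR-AMC (2 microM final, Km ~15 µM) was monitored (ex 340, em 450 nm) at 37C after 15 min RT preincubation of 5 nM furin with compounds in HEPES pH 7.0 buffer with CaCl2 and Triton X-100. Percent inhibition was fitted to a 4-parameter Hill curve.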

[1] = test system: Zika virus NS2B-NS3 protease (unlinked); experiment: Optimization of GU AMC qHTS for Zika virus inhibitors: Unlinked NS2B-NS3 protease assay (AID 1347151); conditions: recombinant ZIKV NS2B-NS3 protease, fluorogenic AMC substrate; further: potency means the concentration at half of the fitted maximal effect; nearly all actives have a fitted effect of over 80% in size
Summary of the method: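 Fluorescence read-out (340 nm ex / 450 nm em) of AMC peptide cleavage, taken immediately and after 15 min at room temperature (~20% conversion). Enzyme was the unlinked NS2B–NS3 complex at 25 nM in Tris pH 8.0 buffer.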

[2] = qHTS of pediatric cancer cell lines to identify multiple opportunities for drug repurposing: Primary screen for A673 cells (AID 1347092); conditions: A673 Ewing sarcoma viability, CellTiter-Glo ATP luminescence, 48 h; series mostly up to 46 µM; further: nearly all actives have a fitted effect of over 45% in size
Summary of the method: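 48 h compound exposure, A673, 500-1,000 cells/well, 37 degrees C/5% CO2. MIPE: 11-point, 0.78 nM-46 µM; NPC: 8-point, 0.59 nM-46 µM (final). Readout CellTiter-Glo luminescence after 15 min RT.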

[3] = qHTS of pediatric cancer cell lines to identify multiple opportunities for drug repurposing: Primary screen for SK-N-MC cells (AID 1347093); conditions: SK-N-MC viability, CellTiter-Glo luminescence, 48 h; series mostly up to 46 µM
Summary of the method: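 Metabolically active cells were quantified by ATP-dependent luminescence (CellTiter-Glo, 15 min at room temperature) following 48 h treatment. Cells had been plated at 500-1,000 per well and settled for 5 h beforehand.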

[4] = qHTS of pediatric cancer cell lines to identify multiple opportunities for drug repurposing: Primary screen for BT-37 cells (AID 1347094); conditions: BT-37 viability, CellTiter-Glo luminescence, 48 h; series mostly up to 57.3 µM
Summary of the method: (§1)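 Primary screen of approved and investigational compounds on cells in growth media at 37 degrees C, 5% CO2. MIPE set at 11-point and NPC set at 8-point dilutions; viability scored by ATP-based luminescence at 48 hours.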

[5] = qHTS of pediatric cancer cell lines to identify multiple opportunities for drug repurposing: Primary screen for NB-EBc1 cells (AID 1347095); conditions: NB-EBc1 neuroblastoma viability, CellTiter-Glo luminescence, 48 h; series mostly up to 46 µM
Summary of the method: as §1

[6] = qHTS of pediatric cancer cell lines to identify multiple opportunities for drug repurposing: Primary screen for U-2 OS cells (AID 1347096); conditions: U-2 OS viability, CellTiter-Glo luminescence, 48 h; series mostly up to 46 µM; further: nearly all actives have a fitted effect of over 50% in size
Summary of the method: (§2)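 Cells (500-1,000/well) in growth media were settled 5 h at 37 degrees C, then given compounds for 48 h. Viability was read as CellTiter-Glo luminescence. Primary runs used MIPE at 11 points (0.78 nM-46 µM) and NPC at 8 points (0.59 nM-46 µM); follow-ups used 11 points.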

[7] = qHTS of pediatric cancer cell lines to identify multiple opportunities for drug repurposing: Primary screen for Saos-2 cells (AID 1347097); conditions: Saos-2 viability, CellTiter-Glo ATP luminescence, 48 h; series mostly up to 46 µM; further: nearly all actives have a fitted effect of over 40% in size
Summary of the method: as §1

[8] = qHTS of pediatric cancer cell lines to identify multiple opportunities for drug repurposing: Primary screen for SK-N-SH cells (AID 1347098); conditions: SK-N-SH viability, CellTiter-Glo luminescence, 48 h; series mostly up to 57 µM;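 further: DMSO served as neutral control and bortezomib at 2.3 µM as positive control; nearly all actives have a fitted effect of over 65% in size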
Summary of the method: (§3)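 Cells (500-1,000/well) rested 5 h, then received compounds for 48 h; metabolically active cells were measured by CellTiter-Glo luminescence. Final concentrations spanned up to 46 µM (MIPE, 11-point) or 0.59 nM-46 µM (NPC, 8-point) in primary screens, 11-point in follow-ups.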

[9] = qHTS of pediatric cancer cell lines to identify multiple opportunities for drug repurposing: Primary screen for NB1643 cells (AID 1347099); conditions: NB1643 neuroblastoma viability, CellTiter-Glo luminescence, 48 h; series mostly up to 46 µM; further: nearly all actives have a fitted effect of over 50% in size
Summary of the method: as §1

[10] = qHTS of pediatric cancer cell lines to identify multiple opportunities for drug repurposing: Primary screen for LAN-5 cells (AID 1347100); conditions: LAN-5 neuroblastoma viability, CellTiter-Glo luminescence, 48 h; series mostly up to 46 µM
Summary of the method: as §2

[11] = qHTS of pediatric cancer cell lines to identify multiple opportunities for drug repurposing: Primary screen for BT-12 cells (AID 1347101); conditions: BT-12 viability, CellTiter-Glo luminescence, 48 h; series mostly up to 57.3 µM; further: nearly all actives have a fitted effect of over 25% in size
Summary of the method: as §3

[12] = qHTS of pediatric cancer cell lines to identify multiple opportunities for drug repurposing: Primary screen for Rh18 cells (AID 1347102); conditions: Rh18 rhabdomyosarcoma viability, CellTiter-Glo luminescence, 48 h; series mostly up to 46 µM; further: nearly all actives have a fitted effect of over 65% in size
Summary of the method: as §2

[13] = qHTS of pediatric cancer cell lines to identify multiple opportunities for drug repurposing: Primary screen for OHS-50 cells (AID 1347103); conditions: OHS-50 osteosarcoma viability, CellTiter-Glo luminescence, 48 h; series mostly up to 57.3 µM; further: nearly all actives have a fitted effect of over 40% in size
Summary of the method: as §3

[14] = qHTS of pediatric cancer cell lines to identify multiple opportunities for drug repurposing: Primary screen for RD cells (AID 1347104); conditions: RD rhabdomyosarcoma viability, CellTiter-Glo luminescence, 48 h; series mostly up to 46 µM; further: nearly all actives have a fitted effect of over 55% in size
Summary of the method: as §1

[15] = qHTS of pediatric cancer cell lines to identify multiple opportunities for drug repurposing: Primary screen for MG 63 (6-TG R) cells (AID 1347105); conditions: MG 63 (6-TG R) viability, CellTiter-Glo, 48 h; series mostly up to 46 µM; further: nearly all actives have a fitted effect of over 50% in size
Summary of the method: as §1

[16] = qHTS of pediatric cancer cell lines to identify multiple opportunities for drug repurposing: Primary screen for control Hh wild type fibroblast cells (AID 1347106); conditions: Hh wild-type fibroblast viability, CellTiter-Glo luminescence, 48 h; series mostly up to 46 µM;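 further: a drop in luminescence marks cytotoxicity and a rise apparent proliferation; nearly all actives have a fitted effect of over 55% in size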
Summary of the method: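 Viability after 48 h compound treatment at 37C, 500-1,000 cells/well, read as ATP luminescence with CellTiter-Glo. Primary screens used 11-point (MIPE, 0.78 nM-46 µM) or 8-point (NPC, 0.59 nM-46 µM) final concentrations; follow-up screens used 11-point dilutions.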

[17] = qHTS of pediatric cancer cell lines to identify multiple opportunities for drug repurposing: Primary screen for Rh30 cells (AID 1347107); conditions: Rh30 rhabdomyosarcoma viability, CellTiter-Glo luminescence, 48 h; series mostly up to 46 µM; further: nearly all actives have a fitted effect of over 75% in size
Summary of the method: as §2

[18] = qHTS of pediatric cancer cell lines to identify multiple opportunities for drug repurposing: Primary screen for Rh41 cells (AID 1347108); conditions: Rh41 rhabdomyosarcoma viability, CellTiter-Glo luminescence, 48 h; series mostly up to 46 µM;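 further: luminescence drop marks cytotoxic hits; nearly all actives have a fitted effect of over 70% in size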
Summary of the method: as §1

[19] = target: N-terminal Xaa-Pro-Lys N-methyltransferase 1 (Homo sapiens) (UniProt Q9BV86); experiment: qHTS Assay for Inhibitors of N-terminal methyltransferase 1 (NTMT1): LOPAC validation of the NTMT1 SAHH-coupled ThioGlo3 Assay (AID 1347143); conditions: recombinant NTMT1, SAHH-coupled ThioGlo3 fluorescence; further: potency means the concentration at half of the fitted maximal effect; nearly all actives have a fitted effect of over 70% in size
Summary of the method: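 Fluorescence read-out (excitation 340nm, emission 450nm) of SAH-derived thiol, measured via SAHH coupling and ThioGlo3, taken immediately and after a 30 min room-temperature reaction, then normalized to the background read. Enzyme: NTMT1 at 125nM; cofactor SAM 100uM in the added reagent.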

Measured: Potency

Furin (Homo sapiens), sequence (P09958 whole entry, looked up): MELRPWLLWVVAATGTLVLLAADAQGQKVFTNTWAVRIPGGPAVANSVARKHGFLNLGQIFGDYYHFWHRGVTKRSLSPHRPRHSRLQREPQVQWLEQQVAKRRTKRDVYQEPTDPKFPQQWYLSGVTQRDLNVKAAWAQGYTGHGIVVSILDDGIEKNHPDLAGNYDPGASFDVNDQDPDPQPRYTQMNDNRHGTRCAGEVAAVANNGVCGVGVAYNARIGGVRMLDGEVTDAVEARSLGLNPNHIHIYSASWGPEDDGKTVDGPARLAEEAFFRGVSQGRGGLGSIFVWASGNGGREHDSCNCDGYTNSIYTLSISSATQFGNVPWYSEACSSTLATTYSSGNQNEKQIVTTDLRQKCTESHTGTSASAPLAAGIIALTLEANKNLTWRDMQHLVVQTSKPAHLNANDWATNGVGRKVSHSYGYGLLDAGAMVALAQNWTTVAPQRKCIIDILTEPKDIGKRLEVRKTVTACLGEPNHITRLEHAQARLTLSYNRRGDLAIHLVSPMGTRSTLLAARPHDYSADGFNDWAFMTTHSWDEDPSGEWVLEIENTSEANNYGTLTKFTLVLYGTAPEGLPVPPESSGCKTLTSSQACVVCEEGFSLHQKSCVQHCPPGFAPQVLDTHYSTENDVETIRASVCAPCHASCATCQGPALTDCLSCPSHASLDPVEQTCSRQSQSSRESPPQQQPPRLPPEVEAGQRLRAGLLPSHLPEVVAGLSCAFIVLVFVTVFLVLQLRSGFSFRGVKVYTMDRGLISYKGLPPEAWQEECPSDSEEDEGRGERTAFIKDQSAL
N-terminal Xaa-Pro-Lys N-methyltransferase 1 (Homo sapiens), sequence (Q9BV86 whole entry, looked up): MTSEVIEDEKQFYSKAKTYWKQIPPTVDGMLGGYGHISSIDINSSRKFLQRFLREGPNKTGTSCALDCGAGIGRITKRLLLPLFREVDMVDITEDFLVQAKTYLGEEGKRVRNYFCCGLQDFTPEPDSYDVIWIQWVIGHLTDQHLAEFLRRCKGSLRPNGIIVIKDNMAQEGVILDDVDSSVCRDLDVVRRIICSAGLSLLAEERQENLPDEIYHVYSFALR

O=C(/C=C/c1c(C(=O)O)[nH]c2cc(Cl)cc(Cl)c12)Nc1ccccc1
inactive: Furin (Homo sapiens)

Nc1c(N=Nc2ccc(-c3ccc(N=Nc4cc(S(=O)(=O)O)c5ccccc5c4N)cc3)cc2)cc(S(=O)(=O)O)c2ccccc12
active: Furin (Homo sapiens) 37.3 µM

C=C1CC[C@@H]2[C@](C)(CO[C@@H]3O[C@H](CO)[C@@H](O)[C@H](O)[C@H]3O)CCC[C@@]2(C)[C@@H]1CCC1=CCOC1=O
inactive: Furin (Homo sapiens)

CC(C)N=c1cc2n(-c3ccc(Cl)cc3)c3ccccc3nc-2cc1Nc1ccc(Cl)cc1
active: [1] 0.607 µM
inactive: Furin (Homo sapiens)

CC(C)C(=O)c1cn(CC(=O)COc2ccc(Oc3ccccc3)cc2)c2ccc(C(=O)O)cc12
inactive: Furin (Homo sapiens)

CC(=O)OC(C)OC(=O)C(C)c1ccc(-c2ccccc2)c(F)c1 (centres undefined)
not listed: Furin (Homo sapiens) | [1] | [19]
inactive: all other assays above

CN1Cc2c(N)cccc2C(c2ccccc2)C1 (centres undefined)
active: [19] 35.5 µM
not listed: Furin (Homo sapiens) | [1]
inactive: all other assays above

CCOc1c2c(c(OCC)c3ccccc13)C(=O)N(c1ccc(CC(=O)NS(=O)(=O)c3ccccc3)cc1)C2
inactive: Furin (Homo sapiens)

N#CC1C(=O)Nc2scc(-c3ccc(-c4ccccc4O)cc3)c2C1=O (centres undefined)
inactive: Furin (Homo sapiens)

O=C(O)c1cc(O)c2cccc(O)c2c1O[C@@H]1O[C@H](CO)[C@@H](O)[C@H](O)[C@H]1O
active: Furin (Homo sapiens) 34.3 µM
